Results on 8 molecules are retold here after PubChem BioAssay (NCI).

Some test systems named below: DU-145 prostate; K-562 leukemia; MALME-3M melanoma; MDA-MB-231 breast; RXF 393 renal; SF-268 CNS; SF-295 CNS; SF-539 CNS; UACC-257 melanoma; M14 melanoma; HCT-15 colon; HT29 colon; SNB-75 CNS; SNB-19 CNS; U251 CNS; PC-3 prostate; SK-MEL-5 melanoma; UACC-62 melanoma; LOX IMVI melanoma; SK-MEL-28 melanoma.
Holding throughout (experiment): NCI-60 one-dose screen, 48 h (100 = growth as untreated, 0 = no growth, -100 = all killed)
Details in all cases: 10 µM unless noted

This is part of a sample that, as a whole, favours compounds with a hit. Of some 83,000 tested, about 20% had one in any assay.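 Each cell line was grown in a 96-well plate and treated with one concentration of compound for 48 hours. Values below 10 were considered active.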 Values without a mark were called inactive. Calls of active or inactive are those of the source.

As to `CCCCCCCCCCCCCCCCCC1OCC(COC(=O)O[C@]2(CC)C(=O)OCc3c2cc2n(c3=O)Cc3cc4ccccc4nc3-2)O1` (stereo not given in full), the growth in the assay with DU-145 prostate is 76%; in the assay on K-562 leukemia, 88.4%; in the assay on MALME-3M melanoma, 101%; in the assay with MDA-MB-231 breast, 93.1%; in the assay with RXF 393 renal, 89.4%; in the assay with SF-268 CNS, 45.7%. For the same molecule, the growth in the assay on SF-295 CNS was 23.4%; in the assay with SF-539 CNS it was 68.1%; in the assay on UACC-257 melanoma, 95.9%; in the assay on M14 melanoma, 75.3%; in the assay with HCT-15 colon it was 83.5%; in the assay on HT29 colon it was 79.6%. Moreover, the growth in the assay on SNB-75 CNS was 79.6%; in the assay with SNB-19 CNS, 57.6%; in the assay with U251 CNS, 56.5%; in the assay with PC-3 prostate, 77.8%; in the assay on SK-MEL-5 melanoma, 84.6%; in the assay with UACC-62 melanoma, 31.6%. Moreover, the growth with LOX IMVI melanoma is 59.7%; in the assay on SK-MEL-28 melanoma it was 111%.
Turning to `COc1cc(C(=O)c2cnc(-c3cccc4[nH]ccc34)[nH]2)cc(OC)c1OC`, the growth is 2.85% (active) with DU-145 prostate; 8.88% (active) with K-562 leukemia; 60.8% in the assay on MALME-3M melanoma; -3.5% (active) with MDA-MB-231 breast; 66.7% in the assay with RXF 393 renal; 24.5% with SF-268 CNS. Also, the growth was 21.6% in the assay on SF-295 CNS; 1.12% (active) in the assay on SF-539 CNS; 85% with UACC-257 melanoma; -6.97% (active) in the assay on M14 melanoma; 17.8% in the assay with HCT-15 colon; 7.58% (active) in the assay with HT29 colon. In addition, the growth in the assay with SNB-75 CNS is 30.5%; with SNB-19 CNS it was 40.3%; in the assay on U251 CNS it was 20.2%; in the assay with PC-3 prostate it was 22.4%; in the assay with SK-MEL-5 melanoma, -23.6% (active); in the assay with UACC-62 melanoma, 39.3%. In addition, the values for the growth in the assay on LOX IMVI melanoma and in the assay on SK-MEL-28 melanoma were 28.1% and 55.1%, respectively.
On to `CN(C)CCNc1nc2ccccc2c2c(=O)c3cc(F)ccc3sc12`, for which the growth with DU-145 prostate is 28.1%; with K-562 leukemia, -36.5% (active); in the assay with MALME-3M melanoma, 81.9%; with MDA-MB-231 breast, 6.88% (active); with RXF 393 renal, 40%; with SF-268 CNS, 45.6%. Moreover, the growth in the assay on SF-295 CNS is 71.7%; with SF-539 CNS, 45.3%; in the assay with UACC-257 melanoma, 91.9%; with M14 melanoma, -77.9% (active); in the assay on HCT-15 colon, 22.7%; in the assay with HT29 colon, -3.23% (active). Besides, the growth in the assay with SNB-75 CNS is 54.9%; with SNB-19 CNS it was 55.4%; in the assay with U251 CNS, 41.4%; in the assay on PC-3 prostate it was 40.4%; with SK-MEL-5 melanoma, 83.5%; in the assay on UACC-62 melanoma, 53.4%. For the same molecule, the values for the growth in the assay with LOX IMVI melanoma and with SK-MEL-28 melanoma were -64.3% (active) and 55.6%, respectively.
Take `COc1c(C2CC(=O)Nc3c2c(C)nn3-c2nc3ccccc3[nH]2)cc2c(c1OC)OCO2` (stereo not given): the growth was 80.2% with DU-145 prostate; 15.1% in the assay on K-562 leukemia; 86.5% in the assay on MALME-3M melanoma; 68.4% in the assay on MDA-MB-231 breast; 27.1% in the assay on RXF 393 renal; 62.1% in the assay on SF-268 CNS. In addition, the growth with SF-295 CNS was 19.8%; in the assay on SF-539 CNS it was 59.8%; in the assay on UACC-257 melanoma it was 67.1%; in the assay with M14 melanoma, 33.3%; in the assay on HCT-15 colon it was 37.2%; in the assay with HT29 colon, 20.5%. Also, the growth in the assay with SNB-75 CNS is 44.2%; in the assay with SNB-19 CNS, 49.6%; with U251 CNS, 31.5%; with PC-3 prostate, 48.4%; in the assay with SK-MEL-5 melanoma it was 31.9%; in the assay on UACC-62 melanoma, 55.2%. Also, the growth was 46.7% with LOX IMVI melanoma and 44.2% in the assay on SK-MEL-28 melanoma.
Consider `Fc1cc(-c2nnc3sc(-c4ccc(Cl)cc4Cl)nn23)c(Cl)cc1Cl`, for which the growth in the assay with DU-145 prostate is 92.7%; in the assay with K-562 leukemia it was 107%; in the assay on MALME-3M melanoma, 52.3%; in the assay with MDA-MB-231 breast it was 74.8%; with RXF 393 renal, 65.4%; with SF-268 CNS, 71.5%. In addition, the growth is 78.4% in the assay on SF-295 CNS; 108% with SF-539 CNS; 85.1% in the assay on UACC-257 melanoma; 97.5% with M14 melanoma; 90.7% in the assay with HCT-15 colon; 72.1% in the assay with HT29 colon. The growth with SNB-75 CNS was 49.1%; in the assay on SNB-19 CNS, 79.5%; in the assay with U251 CNS, 75.5%; with PC-3 prostate, 94.4%; in the assay on SK-MEL-5 melanoma it was 67.4%; with UACC-62 melanoma it was 92.3%. Also, the growth is 96.2% in the assay with LOX IMVI melanoma and 69.3% in the assay on SK-MEL-28 melanoma.
In the case of `O=c1c2cc(F)ccc2sc2c(N3CCNCC3)nc3ccc(F)cc3c12`, the growth in the assay on DU-145 prostate is -84.7% (active); in the assay with K-562 leukemia, -37.8% (active); with MALME-3M melanoma it was 82.6%; in the assay on MDA-MB-231 breast it was -76.4% (active); with RXF 393 renal, 50.9%; with SF-268 CNS, 48.3%. In addition, the growth in the assay on SF-295 CNS was 77.8%; in the assay on SF-539 CNS it was -89.4% (active); in the assay on UACC-257 melanoma, 96.3%; with M14 melanoma, -62% (active); with HCT-15 colon, -66.4% (active); with HT29 colon it was -41.2% (active). For the same molecule, the growth in the assay with SNB-75 CNS was 53.9%; in the assay on SNB-19 CNS, 57%; with U251 CNS it was -56.2% (active); with PC-3 prostate, 32%; in the assay with SK-MEL-5 melanoma, 81.5%; in the assay on UACC-62 melanoma, 0.994% (active). Besides, the growth with LOX IMVI melanoma was -98.5% (active); in the assay on SK-MEL-28 melanoma, 27.9%.
For the molecule `O=C(/C=C/c1sc(Cl)nc1Cl)c1ccc(F)cc1`, the growth in the assay with DU-145 prostate was 92%; with K-562 leukemia it was 10%; in the assay on MALME-3M melanoma it was 79.3%; in the assay with MDA-MB-231 breast it was 81.5%; in the assay with RXF 393 renal it was 93.3%; in the assay on SF-268 CNS it was 92.8%. Further, the growth in the assay on SF-295 CNS is 95.7%; in the assay on SF-539 CNS, 66.8%; with UACC-257 melanoma, 95.9%; in the assay with M14 melanoma, 78.4%; in the assay on HCT-15 colon, 31.2%; in the assay with HT29 colon, 84.5%. Further, the growth in the assay on SNB-75 CNS is 92.5%; with SNB-19 CNS, 90.8%; in the assay on U251 CNS it was 40.4%; in the assay on PC-3 prostate, 88.5%; with SK-MEL-5 melanoma it was 93.6%; with UACC-62 melanoma, 93.3%. Further, the growth is 0.0946% (active) in the assay on LOX IMVI melanoma and 97.2% with SK-MEL-28 melanoma.
On to `Cc1cc(-c2cc(C)c(N)cc2C)c(C)cc1N`, for which the growth in the assay on DU-145 prostate was 121%; in the assay with K-562 leukemia, 54.7%; in the assay on MALME-3M melanoma it was 84.2%; in the assay on MDA-MB-231 breast, 82.8%; in the assay on RXF 393 renal, 111%; in the assay with SF-268 CNS, 95.9%. Moreover, the growth with SF-295 CNS is 84.1%; in the assay with SF-539 CNS, 97.5%; in the assay with UACC-257 melanoma it was 90.5%; with M14 melanoma, 65.6%; with HCT-15 colon, 73%; in the assay on HT29 colon, 99%. The growth in the assay on SNB-75 CNS is 101%; in the assay on SNB-19 CNS, 85.2%; in the assay with U251 CNS, 71.8%; in the assay with PC-3 prostate it was 80.5%; in the assay on SK-MEL-5 melanoma, 81.6%; with UACC-62 melanoma it was 75.8%. Also, the figures for the growth in the assay with LOX IMVI melanoma and in the assay with SK-MEL-28 melanoma were 75.6% and 89.3%, respectively.
